The panel holds about 79,000 compounds, 15% with a hit somewhere; the sample as a whole holds those more often. Values without a mark were called inactive. Calls of active or inactive are those of the source. No stated cut-off is given here; in the data, active means growth inhibition above about 70%; inactive means the rest.
Key:
[1] = NCI Yeast Anticancer Drug Screen. Data for the rad50 strain (AID 155);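 further: 0% = growth of vehicle-only cultures of the same strain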; conditions: S. cerevisiae rad50 strain growth inhibition; at 50.0 µM; stronger effect = higher value
Summary of the method: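 Vehicle-treated cultures provide the reference for the growth inhibition reported for compound-exposed, repair-deficient yeast.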

[2] = NCI Yeast Anticancer Drug Screen. Data for the mec2-1 strain (AID 157); conditions: S. cerevisiae mec2-1 strain, at 50.0 µM, stronger effect = higher value
Summary of the method: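 Cells of the genetically defined mec2-1 yeast strain are incubated with test compound. Inhibition of growth is calculated against vehicle-treated controls.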

[3] = NCI Yeast Anticancer Drug Screen. Data for the sgs1 mgt1 strain (AID 161);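 further: 0% = growth of cultures given vehicle only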; conditions: S. cerevisiae sgs1 mgt1 strain, at 50.0 µM, stronger effect = higher value
Summary of the method: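 Genetically altered yeast, compound exposure, growth inhibition relative to vehicle.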

[4] = NCI Yeast Anticancer Drug Screen. Data for the cln2 rad14 strain (AID 165);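 further: 0% = growth equal to vehicle treated cultures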; conditions: S. cerevisiae cln2 rad14 strain, at 50.0 µM, stronger effect = higher value
Summary of the method: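 The screen exposed genetically defined yeast (cln2 rad14) to test compounds and scored growth inhibition relative to vehicle-treated controls.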

[5] = NCI Yeast Anticancer Drug Screen. Data for the bub3 strain (AID 167); conditions: S. cerevisiae bub3 mutant strain, at 50.0 µM, stronger effect = higher value
Summary of the method: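 Mutant yeast screening strain plus compound; vehicle-treated cultures serve as the 0% inhibition reference.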

[6] = NCI Yeast Anticancer Drug Screen. Data for the mlh1 rad18 strain (AID 175); conditions: S. cerevisiae mlh1 rad18 strain growth inhibition; at 50.0 µM; stronger effect = higher value
Summary of the method: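 Compound-treated yeast growth, normalised to vehicle controls. Strain bears defined DNA repair mutations.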

SMILES	growth inhibition [1]	growth inhibition [2]	growth inhibition [3] [%]	growth inhibition [4]	growth inhibition [5]	growth inhibition [6]
Nc1ccc(O)c(N=Nc2ccc(S(N)(=O)=O)cc2)c1	6%	0.1%	13.6	-1.1%	18.1%	10.1%
Cc1ccc(NC(=S)NC(Cc2ccccc2)c2ccccc2)cc1 (stereo not drawn)	78.8% (active)	79.2% (active)	-1.05	78.5% (active)	90% (active)	85.2% (active)
Cc1ccc(CCS(=O)(=O)N=[N+]=[N-])cc1	1.45%	-11.8%	-8.95	-53.8%	-20%	-3.4%
O=C(/C=C/c1cc2ccccc2o1)N1CCN(c2ccccn2)CC1	28.6%	27.6%	39.2	11.3%	17.9%	15.8%
CC(=O)Nc1ccc2c(Br)ccc3c2c1CC3	0.8%	-1.55%	4.3	0.6%	6.6%	-4.45%
CN1C(=O)CC2C(=O)N(Cc3ccccc3)C(=O)C2C1=O (stereo not drawn)	14%	-4%	-0.8	11.6%	1.3%	-2.85%
Cc1ccc(S(=O)(=O)OCC23CCC(CO)(CC2)CC3)cc1	9.75%	-2.45%	-0.85	15.7%	27.2%	14.2%
O=P(O)(O)CCC(O)CO (stereo not drawn)	-12.5%	10.3%	-11.6	-78.2%	4.6%	-17.5%
O=C(NO)Nc1ccc(Cl)cc1	12.2%	8.7%	2.95	-2.15%	-9.2%	1.65%
O=C1NC(=O)C(F)[CH]([Ge](=[O])[O][Ge](=[O])[CH]2NC(=O)NC(=O)C2F)N1 (stereo not drawn)	-7.45%	-8.85%	0.2	-7.35%	0.7%	-17.9%
O=[N+]([O-])c1cc(F)cc(I)c1	-3.15%	-38.6%	2.15	15.8%	4.25%	-5%
Nc1nc(N)c(N=Nc2ccc(Cl)cc2)c(=O)[nH]1	19.9%	-20.6%	-26.1	23.1%	5.35%	13.7%
O=C(NCCN1CCCC1)Nc1ccccc1	-3.2%	-20.2%	-17.2	-47.7%	2.3%	8.45%
CCOC(=O)/C(C#N)=C(O)/C(=C\c1ccc(Br)cc1)NC(=O)c1ccccc1	-29.9%	-12.9%	-24.2	13.2%	-4.25%	-15.1%
Cc1ccc(N=C2C(c3ccccc3)=C(SC3=C(c4ccccc4)C(=Nc4ccc(C)cc4)c4ccccc43)c3ccccc32)cc1	12.9%	0.7%	3.9	15.2%	-3%	-8.65%
N#CCCN1C(=O)C2(CCC#N)CCCCC2(O)N=C1c1ccccc1 (stereo not drawn)	-7.35%	6.15%	16.5	-0.5%	15.2%	7.7%
C[N+](C)(C)CC(=O)N/N=C(/Cc1nc2c3c(ccc2[nH]c1=O)C(=O)c1ccccc1C3=O)C(=O)Nc1ccc(Cl)c(Cl)c1	1.05%	-6.8%	-7.8	18.8%	7.5%	30.9%
CC(=O)Nc1ccccc1OC(=O)c1ccccc1	4.4%	-4.4%	2.6	11.9%	1.8%	-2.5%
Cc1cccc(C)c1NC(=S)N1CCC(CCCC2CCN(C(=S)Nc3c(C)cccc3C)CC2)CC1	-12.8%	-18.6%	-1.65	15.7%	4.8%	12.2%

SMILES	growth inhibition [1]	growth inhibition [2]	growth inhibition [3] [%]	growth inhibition [4]	growth inhibition [5]	growth inhibition [6]
CN(C)C12CCCCCC1S(=O)(=O)C2 (stereo not drawn)	-0.05%	-20.1%	0.85	-17.6%	-22.4%	3.45%
CC(C)C1=CC(=O)C(C)(C2=NC(C)(C)CO2)c2ccccc21 (stereo not drawn)	-0.1%	-9.35%	4.4	22.7%	-10.5%	5.3%
N=C(N)Cn1cnc2ccccc21	-13.7%	-10.3%	-9.65	14.9%	3.8%	-18.4%
O=C(Oc1ccccc1[N+](=O)[O-])Oc1ccccc1[N+](=O)[O-]	-3.45%	16.3%	19.5	-29.4%	16.2%	-2.7%
CC(CO)CCNc1ncnc2c1ncn2CCC(=O)O (stereo not drawn)	-8.7%	6%	-29.9	-23.5%	17.2%	-0.95%
C/C=C/C(=O)Nc1cc(Cl)ccc1C	-1.25%	-8.1%	-4.95	-52.1%	9.4%	5.55%
C(=N\c1nccs1)/c1ccc(/C=N/c2nccs2)cc1	-5.2%	-5.2%	1.6	9%	12.1%	7%
OC(CCc1ccco1)CCc1ccco1	19.9%	6.6%	11.5	1.4%	10.7%	14.1%
CCOC(=O)c1c(/N=C/c2cc(Br)cc(Br)c2O)sc2c1CCCC2	-14.2%	-19.1%	-13.2	-15.1%	-13.9%	-25.1%
CC(C)(C)CC(C)(C)[N+](=O)[O-]	-1.15%	-14.6%	2.75	6.85%	-3.25%	18.4%
CC(c1ccccc1)C(C)(C#N)c1ccccc1 (stereo not drawn)	2.8%	23.1%	15.8	33.5%	10.5%	40.4%
C=CCC(=O)OCc1cc2c(cc1Br)OCO2	-26.8%	-17.2%	-8.35	-10.6%	54.5%	5.85%
CCCNC(C)C(C)O (stereo not drawn)	-5.9%	-16.4%	-24.1	-16.3%	-4.75%	-10.9%
COc1ccccc1OC(=O)Nc1ccc(S(=O)(=O)N(C)C)cc1	28.2%	8.5%	0	4.1%	8.65%	6.65%
Cc1ccc(S(=O)(=O)OC2CCCCCC2c2ccccc2)cc1 (stereo not drawn)	7.85%	-5.1%	0.05	-42.5%	-2.75%	-3.55%
COC(=O)/C=C(/Nc1ccccc1C(=O)O)C(=O)OC	-5.55%	20.1%	-5.15	2.85%	-16.1%	-21.1%
O=CNCC(O)c1ccc2c(c1)[nH]c1ccccc12 (stereo not drawn)	30.6%	-16.2%	-1.45	-10.3%	19%	47.4%
O=C(O)c1ccc(C(=O)c2ccc(Cl)cc2)cc1	31.9%	44.5%	42.4	-6.35%	13.6%	34.6%
CN(C)c1ccccc1C(=O)NNC(=S)Nc1ccccc1	20.9%	-1.75%	42.7	-13.1%	30.4%	19.4%
